The whole screen tested about 48,000 compounds, of which about 13,000 (27%) showed an effect of 50% or more. The list shows a part of the results.

For this assay, the system named is Wolbachia pipientis. Kind of assay: Anti-Wolbachia Cell-Based Screen. Format: functional. Details: scale not given: in the data most compounds retested in dose-response had high values. The settings on record: 5 µM.
Consider `Cc1ccc2nc(C(=O)N3CCNC(=O)C3c3cccc(F)c3)cn2c1` (configuration not stated), for which the “Percent Effect” value is -1.772%.
In the case of `CC(C(=O)N1CCC(Cc2ccc(F)cc2)CC1)n1ccnc1` (configuration not stated), the “Percent Effect” value stood at -3.796%.
On to `O=C(NC[C@H]1OC[C@@H](NCc2ccc(F)cc2)[C@@H]1O)c1ccncc1`, for which the “Percent Effect” value is -2.517%.
As for `Cn1cnc(S(=O)(=O)N2CCN(CC3CC3)c3ncccc3C2)c1.O=C(O)C(F)(F)F.O=C(O)C(F)(F)F`, the figure is -19.75%; as for `CC(C)N(C)[C@@H]1CCN(C(=O)[C@H]2CCCO2)[C@H]1Cc1cnn(C)c1`, -7.042%; as for `CN(C)Cc1nnc(C(=O)N(C)Cc2ccc(F)cc2)o1`, -46.46%.
On to `Cc1cccc(N(CCC(N)=O)CC(=O)Nc2cc(Cl)ccc2Cl)c1`, for which the “Percent Effect” value is given as -1.848%.
For the molecule `COc1cccc2c1OCC(C(=O)N1CCSCC1)C2` (configuration not stated), the “Percent Effect” value was -0.8492%.
As for `O=C(NCCc1cc(=O)[nH]cn1)c1[nH]nc2c1CCCC2`, the figure is -3.827%; as for `CN(CC1(CO)CCOCC1)[C@@H]1c2ccccc2C2(CCNCC2)[C@H]1O`, 1.582%; as for `NC1CCCCN(Cc2ccccc2CS(=O)(=O)c2ccccc2)C1` (configuration not stated), -12.21%.
Consider `CC(=O)c1ccc(N2CCN(C(=O)NC(C)c3ccc(C)o3)CC2)cc1` (configuration not stated), for which the “Percent Effect” value was -3.361%.
As for `CCC(C)(NCC(=O)NC(=O)NC)c1nccs1` (configuration not stated), the “Percent Effect” value is given as 3.438%.
Turning to `CC(NC(=O)c1ccc2c(c1)OCC(=O)N2)c1ccccc1F` (configuration not stated), the “Percent Effect” value is reported as -1.956%.
As for `O=C(c1ccc[nH]1)N1C[C@H](OCc2cccnc2)[C@H]2COC[C@H]21`, the figure is -9.205%; as for `COc1ccccc1N1CCN(C(=O)Cn2nc(C)cc2C)CC1(C)C`, -9.26%; as for `CCCOc1ccc(C(=O)N[C@@H]2CCNC[C@H]2O)cc1Cl`, 4.821%.
As to `COc1ccccc1NC(=O)c1ccc(C)n1C`, the “Percent Effect” value was determined as 99.48%.
Take `COc1ccc(CN(C)[C@@H]2COC[C@H]2c2ccc(F)cc2)cc1.O=C(O)CC(O)(CC(=O)O)C(=O)O`: the “Percent Effect” value was 117.4%.
Consider `CCc1nc(C)c(C(=O)N2CCNCC2C(=O)NCc2ccncc2)o1` (configuration not stated), for which the “Percent Effect” value is recorded as -5.393%.
As to `O=C(NCCCNC(=O)c1ccccc1)Nc1ccc(F)cc1F`, the “Percent Effect” value turned out to be 98.16%.
On to `CS(=O)(=O)c1cc(Cl)cnc1C1CCN(C(=O)C2CC2)CC1`, for which the “Percent Effect” value is 82.8%.
As to `CCc1ncnc2c1CCN(Cc1cccs1)CC2.O=C(O)C(F)(F)F`, the “Percent Effect” value was determined as -3.657%.
As to `O=C(NC1CCCN(c2ccc(OC(F)F)cc2)C1)c1cc[nH]n1` (configuration not stated), the “Percent Effect” value is reported as 14.46%.
As for `Cn1ccc2c(C(=O)N3CCN(C(=O)C4CCCC4)CC3)cccc21`, the figure is 117.3%; as for `Cc1ccc(CN2CC[C@H](c3nnc(-c4ccco4)o3)C2)cc1`, -0.8562%.
Take `COCC1CN(S(=O)(=O)Cc2ccccc2)Cc2c1cnn2C.O=C(O)C(F)(F)F` (configuration not stated): the “Percent Effect” value is -18.15%.
For `CC(=O)NCC1CCN(C(=O)NCCc2ccc3c(c2)OCO3)CC1`, the “Percent Effect” value is on record as -2.588%.
Take `C[S+]([O-])CCCNC(=O)c1cc(Br)c2c(c1)OCCO2` (configuration not stated): the “Percent Effect” value worked out at -5.642%.
As for `CCC(CN1CCCCC1)NC(=O)C1(c2cccc(F)c2)CC1.O=C(O)CC(O)(CC(=O)O)C(=O)O` (configuration not stated), the figure is 128.4%; as for `CC(=O)N1N=C(c2ccccc2)OC1C(=O)NCCC1=CCCCC1` (configuration not stated), -1.689%.
Take `CCOC(=O)C1CN(S(=O)(=O)CC)Cc2ncn(CC)c21` (configuration not stated): the “Percent Effect” value is recorded as 10.83%.
For the molecule `Cc1nn(C)c(C)c1CN(C)C(=O)C1COc2ccccc2C1` (configuration not stated), the “Percent Effect” value came to -11.47%.
`COc1cccc(CC2CN(C3CCN(C(C)=O)CC3)CCO2)c1` (configuration not stated): the “Percent Effect” value was -14.95%.
Consider `Cc1cccn2c(NC(C)(C)C)c(C3CCN(C(=O)C4CC4)CC3)nc12`, for which the “Percent Effect” value is listed as 138%.
Turning to `COc1ccccc1-c1cc(C(=O)N(C)C)nc2c1cnn2C`, the “Percent Effect” value stood at 124.6%.
On to `COc1cc(CCO)c(OC)c2c1OCO2`, for which the “Percent Effect” value is listed as -4.361%.
As for `O=C(NCCCOC1CCCCC1)C1NCCc2[nH]cnc21` (configuration not stated), the figure is -2.739%.
As for `CCn1cnnc1CNC(=O)N1CCCN(C(C)=O)CC1`, the figure is -5.792%; as for `Cn1ccc(C(=O)NCc2ccccc2CN2CCCCC2)cc1=O`, 100.5%; as for `COc1ccc(-c2nnc(CN3CCCC3Cn3cncn3)o2)cc1` (configuration not stated), 93.03%.
In the case of `Cn1nnc2cc(C(=O)N3CCCC3Cc3ccccc3)ccc21` (configuration not stated), the “Percent Effect” value is on record as -4.659%.
As for `O=C(O)C(F)(F)F.O=C(c1cccnc1)N1CCC2(CCN(C(=O)c3ccco3)CC2)C1`, the figure is 98.34%; as for `O=C([C@H]1C[C@H]2OCC[C@H]2N(CC2CC2)C1)N1CCCC1`, -0.02998%; as for `Cc1nc([C@@H]2C[C@H]3CN(Cc4ccc5c(c4)OCO5)C[C@H]3O2)no1`, -16.45%.
For `Cc1cccnc1NCCNC(=O)[C@H]1CNC[C@@H](C(=O)N2CCCC2)C1`, the “Percent Effect” value is reported as 2.912%.
As to `CCn1c(CC2CCN(C(=O)c3cc(CC(C)C)on3)CC2)n[nH]c1=O`, the “Percent Effect” value is 3.496%.
As for `O=C1CC2(CCN(c3nccc(-c4cc(C(=O)O)ccn4)n3)CC2)CN1`, the figure is 4.533%; as for `CN(C1CCN(c2ccccn2)CC1)S(=O)(=O)c1cccs1`, -12.42%.
With `Cc1ccc(=O)n(CC2(O)CCN(Cc3ccoc3)CC2)n1`, the “Percent Effect” value turned out to be 91.7%.
On to `CC(C)NC(=O)NC[C@H]1OC[C@@H](NCc2ccccc2F)[C@@H]1O`, for which the “Percent Effect” value is reported as -8.31%.
As for `CC(C)Cn1ncc2cc(C(=O)N(C)Cc3cccc(O)c3)cnc21`, the figure is -1.61%.

Source of the values: ChEMBL document CHEMBL3988442, “University of Dundee, Small-Polar-MMV Screening Library” (2021).
